{"source": "PubChem BioAssay (NCI)", "note": "About 83,000 compounds went through this panel and 20% of them were active in at least one assay; those are over-represented in the sample as a whole.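 In brief: 96-well plates, 48 h treatment, single concentration, percent growth endpoint.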 A number with no mark means an inactive call. The source made the active and inactive calls. How the source made its calls: active means growth percent below 10; inactive means the rest.", "data": [{"tested_on": "MDA-MB-468 breast", "assay": "NCI-60 one-dose screen, 48 h (100 = growth as untreated, 0 = no growth, -100 = all killed)", "conditions": "10 µM unless noted", "values": [{"smiles": "O=c1[nH]c(-c2ccccn2)nc2sc3c(c12)CCCCCC3", "growth": "37.8%"}, {"smiles": "CC[C@H](Nc1nc(N)nc(N)c1Cl)c1nc2cccc(NCc3ccc(C(=O)NO)cc3)c2c(=O)n1-c1ccccc1", "growth": "-34.3% (active)"}, {"smiles": "CN(C)c1ccc(-c2cc(-c3ccc(Nc4nc(Nc5ccccc5)nc(Nc5ccc(Cl)cc5)n4)cc3)nc(N)n2)cc1", "growth": "74.3%"}, {"smiles": "O=C(c1ccncc1)N1N=C(c2ccc(Cl)cc2)CC1c1c[nH]c2ccccc12", "note": "(stereo unspecified)", "growth": "102%"}, {"smiles": "Clc1ccc2c(NCCCNCc3ccc4c(c3)OCO4)ccnc2c1", "growth": "-11.9% (active)"}, {"smiles": "Cc1cc2c(-c3nc4ccccc4[nH]3)c(O)c(O)cc2c(O)c1-c1c(C)cc2c(-c3nc4ccccc4[nH]3)c(O)c(O)cc2c1O", "growth": "-18.3% (active)"}, {"smiles": "Nc1ncnc2c1c(-c1ccc(Oc3ccccc3)cc1)nn2C[C@H]1SSC[C@H]1O", "growth": "-5.04% (active)"}, {"smiles": "COc1ccc(-c2ccc(-c3ccc(C(=N)N)s3)s2)cc1", "growth": "-75.9% (active)"}, {"smiles": "C/C(=N\\Nc1nc(C)cs1)c1cc2ccccc2o1", "growth": "82.6%"}, {"smiles": "S=c1[nH]nc(-c2cc3ccc2CCc2ccc(cc2)CC3)n1C1CC1", "growth": "106%"}, {"smiles": "C/C(=C\\CCc1ccoc1)CC/C=C(\\C)CCCN1CCOCC1", "growth": "5.68% (active)"}, {"smiles": "CN(C)c1ccc(Nc2c3ccccc3nc3ccccc23)cc1", "growth": "-27.5% (active)"}, {"smiles": "COc1ccc(C/C(C)=C(/c2ccc(OCCN3CCCCCC3)cc2)c2ccc(OC(=O)c3ccccc3)cc2)cc1", "growth": "111%"}, {"smiles": "Nc1cc2c([nH]c[n+]2CC#CCCl)c(SCC#CCCl)n1", "growth": "-57.1% (active)"}, {"smiles": "COc1cccc2c1Cc1ccccc1-2", "growth": "99%"}, {"smiles": "COc1c(Cl)ccc2c(-c3nc4cc(Cl)c(F)cc4s3)cc(=O)oc12", "growth": "80%"}, {"smiles": "Cn1cc(-c2nc(N)nnc2-c2c[nH]c3ccccc23)c2cc(Br)ccc21", "growth": "33%"}, {"smiles": "C=CCCCCCCCCC(=O)[O][Sn]([CH2]CCC)([CH2]CCC)[CH2]CCC", "growth": "-85.6% (active)"}, {"smiles": "CCOC(=O)c1c(Cl)c2c(n1Cc1ccccc1)-c1oncc1CCC2", "growth": "56%"}, {"smiles": "COc1ccc(C2C=C(c3ccc(Cl)c(Cl)c3)N=C3SC(C)=CN32)cc1OC", "note": "(stereo unspecified)", "growth": "53.1%"}, {"smiles": "O=S(=O)(Nc1ccc(-n2cnc3cc(-c4ccc(O)cc4)ccc32)cc1)c1ccccc1", "growth": "100%"}, {"smiles": "O=C1[C@@H]2Cc3c([nH]c4ccccc34)[C@H](c3c(Cl)cccc3Cl)N2C(=O)CN1C1CCN(Cc2ccccc2)CC1", "growth": "-33.4% (active)"}, {"smiles": "CC(=O)OC[C@]12CC[C@@H](C(=O)/C=C/c3cccnc3)[C@@H]1[C@H]1CC[C@@H]3[C@@]4(C)CC[C@H](OC(C)=O)C(C)(C)[C@@H]4CC[C@@]3(C)[C@]1(C)CC2", "growth": "-44% (active)"}, {"smiles": "CN1CCOCCOCCOc2ccccc2NC(=O)c2nc(cnc2N)-c2ccc(cc2)S1(=O)=O", "growth": "41.4%"}, {"smiles": "Nc1ccc2c(c1)c(N)nn2C(=O)Nc1ccc(Cc2ccccc2)cc1", "growth": "98.4%"}, {"smiles": "COCCn1cc(-c2csc(-c3cn(C)c4ccc(F)cc34)n2)c2cccnc21", "growth": "21.3%"}]}]}
